Measured values from PubChem BioAssay (EPA / NIEHS).
Results filed as inconclusive are left out. Calls of active or inactive are those of the source. Rule for the calls: active = hit-call score of the fitted dose curve at least 0.9, where 1 is the maximum; inconclusive = response in the unintended direction; inactive = score below 0.9.

Experiments:
[1] = target: sheep Cyclooxygenase-2 (Cox2), PTGS2 (gene 443460) (UniProt P79208); test: NVS_ENZ_oCOX2: NovaScreen (NVS) Enzymatic Assay for sheep Cyclooxygenase-2 (Cox2) (AID 2283231)
Summary of the method: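 Enzyme extracted from ovine placenta tested cell-free; activity read colorimetrically by absorbance 0.66 hour after dosing. Primary screen in duplicate at 25 uM; hits rerun as concentration series to 50 uM, loss of signal versus DMSO baseline.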

[2] = target: rabbit Imidazoline 2 Central (I2C), CKB (gene 100009085) (UniProt P00567); test: NVS_ENZ_rabI2C: NovaScreen (NVS) Enzymatic Assay for rabbit Imidazoline 2 Central (I2C) (AID 2283228)
Summary of the method: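 Rabbit brain membranes, cell-free; readout by filter-based scintillation counting 1.5 hours after dosing, loss of signal vs DMSO. Initial duplicate test at 25 uM, then concentration-response with 50 uM top concentration.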

[3] = target: human Serotonin, 5-Hydroxytryptamine Receptor 2A (5HT2A), HTR2A (gene 3356) (UniProt P28223); test: NVS_GPCR_h5HT2A: NovaScreen (NVS) G Protein-Coupled Receptor Assay for human Serotonin, 5-Hydroxytryptamine Receptor 2A (5HT2A) (AID 2283249)
Summary of the method: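 Radioligand displacement on human cortex tissue extract, counted by filtration and scintillation 1.5 h post-dosing. Initial single-concentration screen at 25 uM in duplicate, concentration series in follow-up; DMSO as baseline.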

[4] = tested on: guinea pig Muscarinic, Peripheral (Mperiperal) Receptor, Non-selective Binding, gene 100379235; test: NVS_GPCR_gMPeripheral_NonSelective: NovaScreen (NVS) G Protein-Coupled Receptor Assay for guinea pig Muscarinic, Peripheral (Mperiperal) Receptor, Non-selective Binding (AID 2283250)
Summary of the method: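 Screened in duplicate at 25 uM, hits retested in concentration series to 50 uM max, using bladder membrane radioligand displacement from guinea pig. Filtration and scintillation counting 1 h post-dose, fitted relative to DMSO.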

[5] = target: guinea pig Opioid, Kappa 1 Receptor (OpiateK), OPRK1 (gene 100135587) (UniProt P41144); test: NVS_GPCR_gOpiateK: NovaScreen (NVS) G Protein-Coupled Receptor Assay for guinea pig Opioid, Kappa 1 Receptor (OpiateK) (AID 2283252);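 note: radioligand displacement from kappa opioid receptor in guinea pig cerebellar membranes; active means reduced radioligand binding relative to DMSO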
Summary of the method: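 Cell-free tissue prep: guinea pig cerebellar membranes, radioligand displacement, 2 h incubation. Readout: filtration plus scintillation counting. Primary single-point 25 uM duplicate; actives retested in concentration series; DMSO negative control.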

[6] = target: human Adenosine A1 Receptor (AdoRA1), ADORA1 (gene 134) (UniProt P30542); test: NVS_GPCR_hAdoRA1: NovaScreen (NVS) G Protein-Coupled Receptor Assay for human Adenosine A1 Receptor (AdoRA1) (AID 2283254)
Summary of the method: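 Radioligand competition binding on human cortical membranes, 1 h after compound addition; bound radioactivity read by filtration and scintillation counting. Loss of signal versus DMSO baseline scored as displacement; primary screen duplicate at 25 uM, actives retested in concentration series.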

[7] = target: human Serotonin, 5-Hydroxytryptamine Receptor 7 (5HT7), HTR7 (gene 3363) (UniProt P34969); test: NVS_GPCR_h5HT7: NovaScreen (NVS) G Protein-Coupled Receptor Assay for human Serotonin, 5-Hydroxytryptamine Receptor 7 (5HT7) (AID 2283255);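 note: hits reduce specific radioligand binding relative to DMSO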
Summary of the method: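 Filter-bound radioactivity counted after 1 h, with loss of specific radioligand binding fitted against DMSO. Membrane protein came from CHO cells expressing human 5HT7. Chemicals were tested first at 25 uM in duplicate, then in concentration series if active.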

[8] = target: human Vascular Endothelial Growth Factor Receptor 1 (VEGFR1), FLT1 (gene 2321) (UniProt P17948); test: NVS_ENZ_hVEGFR1: NovaScreen (NVS) Enzymatic Assay for human Vascular Endothelial Growth Factor Receptor 1 (VEGFR1) (AID 2283226)
Summary of the method: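 Kinase activity of recombinant human VEGFR1 was read by fluorescence after electrophoretic separation of product from substrate, 1 h post-dosing; initial duplicate single-point testing at 25 uM, followed by concentration-series follow-up, with DMSO as baseline.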

[9] = target: human Vascular Endothelial Growth Factor Receptor 3 (VEGFR3), FLT4 (gene 2324) (UniProt P35916); test: NVS_ENZ_hVEGFR3: NovaScreen (NVS) Enzymatic Assay for human Vascular Endothelial Growth Factor Receptor 3 (VEGFR3) (AID 2283229)
Summary of the method: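 Chemicals first run in duplicate at 25 uM, with actives re-tested in concentration series to a top of 50 uM. Recombinant VEGFR3 activity measured after 1 h via fluorescence with mobility-shift product separation; inhibition fitted relative to DMSO.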

[10] = target: sheep Cyclooxygenase-1 (Cox1), PTGS1 (gene 443551) (UniProt P05979); test: NVS_ENZ_oCOX1: NovaScreen (NVS) Enzymatic Assay for sheep Cyclooxygenase-1 (Cox1) (AID 2283239);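 note: actives reduce cyclooxygenase activity so potencies are for inhibitors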
Summary of the method: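 Ovine seminal vesicle extract; absorbance (colorimetric) enzyme read-out at 0.66 h post-dose. Primary: single conc 25 uM, duplicate. Follow-up: concentration series on actives. Activity = signal loss vs DMSO baseline.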

[11] = target: bovine Dopamine Receptor (DR), Non-selective Binding, DRD1 (gene 281125) (UniProt Q95136); test: NVS_GPCR_bDR_NonSelective: NovaScreen (NVS) G Protein-Coupled Receptor Assay for bovine Dopamine Receptor (DR), Non-selective Binding (AID 2283241)
Summary of the method: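 Filter-based radioligand binding with bovine striatal membrane, incubated 1 h; DMSO as negative baseline. Initial duplicate single-point test at 25 uM preceded concentration series for actives.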

[12] = target: human Serotonin, 5-Hydroxytryptamine Receptor 5A (5HT5A), HTR5A (gene 3361) (UniProt P47898); test: NVS_GPCR_h5HT5A: NovaScreen (NVS) G Protein-Coupled Receptor Assay for human Serotonin, 5-Hydroxytryptamine Receptor 5A (5HT5A) (AID 2283251)
Summary of the method: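 Membranes from HEK293 cells, radioligand binding read by filtration and scintillation after 1 h. Single-concentration duplicate testing at 25 uM, then concentration-response for actives; positive-direction fitting relative to DMSO.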

[13] = target: human Serotonin, 5-Hydroxytryptamine Receptor 6 (5HT6), HTR6 (gene 3362) (UniProt P50406); test: NVS_GPCR_h5HT6: NovaScreen (NVS) G Protein-Coupled Receptor Assay for human Serotonin, 5-Hydroxytryptamine Receptor 6 (5HT6) (AID 2283253)
Summary of the method: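 Filter scintillation counting of radioligand displacement from HEK293-expressed 5HT6, 1 hour post-dose, with loss of signal relative to DMSO. Single 25 uM duplicates first, with concentration series for confirmation.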

[14] = target: rat Catechol-O-Methyl Transferase (COMT), Comt (gene 24267) (UniProt P22734); test: NVS_ENZ_rCOMT: NovaScreen (NVS) Enzymatic Assay for rat Catechol-O-Methyl Transferase (COMT) (AID 2283235)
Summary of the method: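 Rat dorsal striatum extract served as COMT source; product quantified by HPLC/spectrophotometry, read at 0 h after dosing. Primary single-concentration screen at 25 uM, followed by concentration series to a 50 uM maximum.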

[15] = tested on: guinea pig Leukotriene B4 Receptor (LTB4), gene 100379538; test: NVS_GPCR_gLTB4: NovaScreen (NVS) G Protein-Coupled Receptor Assay for guinea pig Leukotriene B4 Receptor (LTB4) (AID 2283247)
Summary of the method: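 Membranes from guinea pig spleen incubated 2 h with radioligand and compound; bound counts measured by filtration and scintillation. Screened first at 25 uM in duplicate, then actives titrated to a 50 uM top concentration relative to DMSO.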

[16] = target: rat Constitutive Nitric Oxide Synthase (CNOS), Nos1 (gene 24598) (UniProt P29476); test: NVS_ENZ_rCNOS: NovaScreen (NVS) Enzymatic Assay for rat Constitutive Nitric Oxide Synthase (CNOS) (AID 2283236)
Summary of the method: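 Single 25 uM duplicate screen, then concentration series to 50 uM for chemicals meeting threshold. Rat brain membrane-derived CNOS activity detected radiometrically by filtration and scintillation counting, 1 h after compound addition; DMSO as baseline.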

[17] = tested on: bovine Histamine 1 Receptor (H1), gene 281231; test: NVS_GPCR_bH1: NovaScreen (NVS) G Protein-Coupled Receptor Assay for bovine Histamine 1 Receptor (H1) (AID 2283246)
Summary of the method: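 Hits from a 25 uM duplicate primary screen were retested in concentration series (top 50 uM); binding measured as scintillation-counted displacement of radioligand from bovine cerebellar membranes after 1 h, normalised to DMSO.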

human Serotonin, 5-Hydroxytryptamine Receptor 7 (5HT7), HTR7 (gene 3363), sequence (P34969 whole entry, looked up): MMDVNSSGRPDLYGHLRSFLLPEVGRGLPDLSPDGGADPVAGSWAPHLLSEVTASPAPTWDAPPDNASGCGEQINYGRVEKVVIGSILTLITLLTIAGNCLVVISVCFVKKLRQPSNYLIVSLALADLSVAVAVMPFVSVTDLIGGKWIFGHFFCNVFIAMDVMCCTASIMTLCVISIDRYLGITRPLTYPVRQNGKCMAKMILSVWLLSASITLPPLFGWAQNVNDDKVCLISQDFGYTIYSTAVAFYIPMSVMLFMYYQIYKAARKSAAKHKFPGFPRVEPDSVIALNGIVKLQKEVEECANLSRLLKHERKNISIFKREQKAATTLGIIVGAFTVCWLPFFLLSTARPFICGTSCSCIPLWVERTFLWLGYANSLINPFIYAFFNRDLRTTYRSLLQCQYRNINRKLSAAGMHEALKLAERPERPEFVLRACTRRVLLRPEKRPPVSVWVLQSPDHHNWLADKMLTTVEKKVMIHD
human Vascular Endothelial Growth Factor Receptor 3 (VEGFR3), FLT4 (gene 2324), sequence (P35916 whole entry, looked up): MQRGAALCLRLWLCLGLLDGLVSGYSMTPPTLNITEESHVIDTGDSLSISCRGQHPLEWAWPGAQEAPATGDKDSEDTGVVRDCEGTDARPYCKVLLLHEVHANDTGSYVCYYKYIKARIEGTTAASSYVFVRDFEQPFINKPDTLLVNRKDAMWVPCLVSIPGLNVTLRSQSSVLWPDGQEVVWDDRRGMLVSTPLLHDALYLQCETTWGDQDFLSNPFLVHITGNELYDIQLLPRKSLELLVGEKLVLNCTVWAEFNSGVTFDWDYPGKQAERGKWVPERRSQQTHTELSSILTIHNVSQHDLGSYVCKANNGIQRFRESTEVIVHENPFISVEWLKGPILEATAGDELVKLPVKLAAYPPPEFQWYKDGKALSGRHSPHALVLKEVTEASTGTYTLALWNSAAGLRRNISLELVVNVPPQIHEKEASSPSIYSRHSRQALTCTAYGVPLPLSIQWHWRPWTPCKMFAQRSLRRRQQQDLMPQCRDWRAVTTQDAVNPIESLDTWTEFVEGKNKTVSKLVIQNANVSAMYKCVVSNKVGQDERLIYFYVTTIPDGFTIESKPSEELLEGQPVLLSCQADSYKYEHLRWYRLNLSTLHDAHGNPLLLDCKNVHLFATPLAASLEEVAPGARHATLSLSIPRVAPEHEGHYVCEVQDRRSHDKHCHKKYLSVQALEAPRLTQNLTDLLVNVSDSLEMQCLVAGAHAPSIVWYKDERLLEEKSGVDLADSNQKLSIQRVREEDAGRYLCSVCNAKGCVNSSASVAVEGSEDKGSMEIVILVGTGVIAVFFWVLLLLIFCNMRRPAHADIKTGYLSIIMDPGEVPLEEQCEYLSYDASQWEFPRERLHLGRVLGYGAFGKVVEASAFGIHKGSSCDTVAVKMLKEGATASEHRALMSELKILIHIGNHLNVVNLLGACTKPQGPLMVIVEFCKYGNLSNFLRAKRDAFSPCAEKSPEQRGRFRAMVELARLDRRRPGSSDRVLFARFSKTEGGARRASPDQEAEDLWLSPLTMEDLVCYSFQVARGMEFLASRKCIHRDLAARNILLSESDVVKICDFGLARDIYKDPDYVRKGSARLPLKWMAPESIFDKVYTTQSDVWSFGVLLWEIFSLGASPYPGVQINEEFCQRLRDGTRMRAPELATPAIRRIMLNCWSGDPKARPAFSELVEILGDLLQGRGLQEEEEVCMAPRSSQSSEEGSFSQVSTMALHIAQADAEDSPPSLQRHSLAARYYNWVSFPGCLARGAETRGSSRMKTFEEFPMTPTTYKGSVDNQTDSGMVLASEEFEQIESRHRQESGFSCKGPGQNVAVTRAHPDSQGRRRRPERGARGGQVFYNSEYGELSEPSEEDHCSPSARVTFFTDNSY
sheep Cyclooxygenase-1 (Cox1), PTGS1 (gene 443551), sequence (P05979 whole entry, looked up): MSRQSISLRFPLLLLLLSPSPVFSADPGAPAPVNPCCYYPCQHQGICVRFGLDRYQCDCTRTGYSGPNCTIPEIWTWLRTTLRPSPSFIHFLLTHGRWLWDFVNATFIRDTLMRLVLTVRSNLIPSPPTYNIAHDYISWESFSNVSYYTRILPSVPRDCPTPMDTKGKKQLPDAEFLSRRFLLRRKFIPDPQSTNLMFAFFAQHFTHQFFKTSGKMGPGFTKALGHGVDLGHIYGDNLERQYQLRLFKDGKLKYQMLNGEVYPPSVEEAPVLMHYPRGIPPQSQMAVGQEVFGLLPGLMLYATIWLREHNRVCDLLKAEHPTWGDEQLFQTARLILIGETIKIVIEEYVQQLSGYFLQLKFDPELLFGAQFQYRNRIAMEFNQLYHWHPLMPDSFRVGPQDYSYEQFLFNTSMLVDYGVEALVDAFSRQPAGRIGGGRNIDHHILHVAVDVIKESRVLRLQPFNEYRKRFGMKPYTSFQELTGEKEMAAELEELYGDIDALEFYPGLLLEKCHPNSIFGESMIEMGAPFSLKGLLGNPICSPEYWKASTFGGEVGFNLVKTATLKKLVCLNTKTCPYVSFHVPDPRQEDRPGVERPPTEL
human Serotonin, 5-Hydroxytryptamine Receptor 5A (5HT5A), HTR5A (gene 3361), sequence (P47898 whole entry, looked up): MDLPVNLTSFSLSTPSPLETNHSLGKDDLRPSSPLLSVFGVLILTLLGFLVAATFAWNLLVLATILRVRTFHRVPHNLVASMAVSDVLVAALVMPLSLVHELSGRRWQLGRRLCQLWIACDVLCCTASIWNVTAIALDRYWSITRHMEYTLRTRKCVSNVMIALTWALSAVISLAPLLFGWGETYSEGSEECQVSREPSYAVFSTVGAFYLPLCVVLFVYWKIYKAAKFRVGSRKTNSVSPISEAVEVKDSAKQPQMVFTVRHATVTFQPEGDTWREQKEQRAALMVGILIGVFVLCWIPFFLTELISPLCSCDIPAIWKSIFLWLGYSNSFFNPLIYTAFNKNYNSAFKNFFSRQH
sheep Cyclooxygenase-2 (Cox2), PTGS2 (gene 443460), sequence (P79208 whole entry, looked up): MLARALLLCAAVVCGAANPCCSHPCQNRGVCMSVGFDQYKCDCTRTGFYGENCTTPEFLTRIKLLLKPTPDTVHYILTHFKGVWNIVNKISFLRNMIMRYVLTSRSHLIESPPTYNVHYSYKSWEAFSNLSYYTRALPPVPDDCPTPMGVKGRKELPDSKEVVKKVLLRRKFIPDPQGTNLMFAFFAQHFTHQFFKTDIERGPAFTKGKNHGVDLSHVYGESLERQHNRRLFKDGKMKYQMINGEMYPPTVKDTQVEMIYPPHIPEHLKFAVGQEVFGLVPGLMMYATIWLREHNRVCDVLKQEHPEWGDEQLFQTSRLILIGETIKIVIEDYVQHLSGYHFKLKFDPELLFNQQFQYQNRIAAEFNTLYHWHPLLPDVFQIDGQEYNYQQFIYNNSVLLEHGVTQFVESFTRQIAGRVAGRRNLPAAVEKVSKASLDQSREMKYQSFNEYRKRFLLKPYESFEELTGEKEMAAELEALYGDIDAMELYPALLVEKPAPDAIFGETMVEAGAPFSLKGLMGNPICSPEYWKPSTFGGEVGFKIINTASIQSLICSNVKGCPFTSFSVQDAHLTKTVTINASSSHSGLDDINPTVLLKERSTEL
rabbit Imidazoline 2 Central (I2C), CKB (gene 100009085), sequence (P00567 whole entry, looked up): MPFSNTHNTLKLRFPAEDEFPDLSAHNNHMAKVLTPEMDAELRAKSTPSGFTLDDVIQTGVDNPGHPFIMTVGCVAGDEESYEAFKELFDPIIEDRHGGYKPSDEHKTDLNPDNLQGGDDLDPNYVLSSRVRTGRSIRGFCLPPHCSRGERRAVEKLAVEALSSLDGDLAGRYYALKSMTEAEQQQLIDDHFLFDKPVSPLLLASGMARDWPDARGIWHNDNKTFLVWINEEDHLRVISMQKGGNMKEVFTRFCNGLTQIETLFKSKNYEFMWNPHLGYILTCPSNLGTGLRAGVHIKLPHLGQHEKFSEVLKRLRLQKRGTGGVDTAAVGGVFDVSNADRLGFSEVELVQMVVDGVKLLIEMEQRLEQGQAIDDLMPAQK
human Serotonin, 5-Hydroxytryptamine Receptor 2A (5HT2A), HTR2A (gene 3356), sequence (P28223 whole entry, looked up): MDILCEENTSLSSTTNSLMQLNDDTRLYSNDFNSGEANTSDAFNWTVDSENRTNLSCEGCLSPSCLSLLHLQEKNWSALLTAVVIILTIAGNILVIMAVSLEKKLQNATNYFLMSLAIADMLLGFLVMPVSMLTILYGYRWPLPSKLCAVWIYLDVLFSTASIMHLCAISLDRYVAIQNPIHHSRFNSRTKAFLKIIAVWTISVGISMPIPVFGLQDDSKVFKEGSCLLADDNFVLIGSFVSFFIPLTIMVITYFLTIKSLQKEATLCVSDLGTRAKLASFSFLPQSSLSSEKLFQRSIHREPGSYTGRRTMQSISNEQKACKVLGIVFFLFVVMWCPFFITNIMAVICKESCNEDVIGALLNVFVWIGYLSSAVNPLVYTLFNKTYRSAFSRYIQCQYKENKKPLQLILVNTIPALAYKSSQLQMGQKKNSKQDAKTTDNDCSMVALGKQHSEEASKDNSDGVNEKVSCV
guinea pig Opioid, Kappa 1 Receptor (OpiateK), OPRK1 (gene 100135587), sequence (P41144 whole entry, looked up): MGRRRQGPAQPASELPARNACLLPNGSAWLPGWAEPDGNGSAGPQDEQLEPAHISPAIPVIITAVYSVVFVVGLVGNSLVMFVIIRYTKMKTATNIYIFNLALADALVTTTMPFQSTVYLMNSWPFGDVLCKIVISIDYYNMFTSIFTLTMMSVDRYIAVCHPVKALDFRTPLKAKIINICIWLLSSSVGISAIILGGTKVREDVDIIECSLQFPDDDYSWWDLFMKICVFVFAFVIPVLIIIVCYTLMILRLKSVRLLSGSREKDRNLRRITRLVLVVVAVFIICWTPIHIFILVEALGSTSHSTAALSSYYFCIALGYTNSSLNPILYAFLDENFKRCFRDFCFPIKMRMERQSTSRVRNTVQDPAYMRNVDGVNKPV
human Adenosine A1 Receptor (AdoRA1), ADORA1 (gene 134), sequence (P30542 whole entry, looked up): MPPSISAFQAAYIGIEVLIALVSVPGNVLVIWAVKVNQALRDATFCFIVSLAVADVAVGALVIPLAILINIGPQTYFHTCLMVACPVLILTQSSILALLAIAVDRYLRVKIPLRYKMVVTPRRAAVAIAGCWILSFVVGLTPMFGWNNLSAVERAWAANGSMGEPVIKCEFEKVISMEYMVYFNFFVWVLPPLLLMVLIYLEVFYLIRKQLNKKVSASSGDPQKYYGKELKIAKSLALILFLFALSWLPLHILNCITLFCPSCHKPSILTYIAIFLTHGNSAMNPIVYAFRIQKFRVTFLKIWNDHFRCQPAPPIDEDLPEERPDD

In the case of `CC(=O)c1ccc2c(c1)[C@H](NC(=O)c1ccc(F)cc1)[C@@H](O)C(C)(C)O2`, the AC50 [1] is reported as 11.3 µM (active).
For `CC[C@H]1CC[C@H](NCc2cc3c(cc2OC)[C@H]2C[C@H]2C(=O)N3C)[C@H](c2ccccc2)N1`, the AC50 [2] was 10.4 µM (active), the AC50 [3] was 9.49 µM (active) and the AC50 [4] was 1.05 µM (active). The AC50 [5] was 2.02 µM (active), the AC50 [6] was 13.6 µM (active) and the AC50 [7] was 20.4 µM (active).
For `CC(C)c1cccc(C(C)C)c1N1C(=O)c2ccc(O)cc2C1=O`, the outcome [8] was “inactive”, the outcome [9] was “inactive” and the AC50 [1] was 4.32 µM (active). The AC50 [10] was 2.48 µM (active).
`Fc1ccccc1[C@@H](F)COC1CCC(Nc2ncnc3[nH]ncc23)CC1` (some centres not stated) was tested, and the outcome [2] was “inactive”.
`Cc1[nH]cnc1C[C@H]1CCc2c(C)c3ccccc3n2C1=O` was tested, and the outcome [2] was “inactive”, the AC50 [11] was 8.58 µM (active) and the AC50 [3] was 1.45 µM (active). The AC50 [4] was 10.5 µM (active), the AC50 [12] was 2.93 µM (active) and the outcome [5] was “inactive”. The AC50 [13] was 0.399 µM (active) and the AC50 [7] was 3.82 µM (active).
With `COC(=O)c1c(Cl)c(Cl)c(C(=O)OC)c(Cl)c1Cl` the outcome [9] was “inactive”.
In the case of `CC(C)=CCC/C(C)=C\CO`, the AC50 [1] is reported as 4.26 µM (active) and the AC50 [10] is reported as 25 µM (active).
In the case of `O=C(OC[C@H]1O[C@@H](OC(=O)c2cc(O)c(O)c(OC(=O)c3cc(O)c(O)c(O)c3)c2)[C@H](OC(=O)c2cc(O)c(O)c(OC(=O)c3cc(O)c(O)c(O)c3)c2)[C@@H](OC(=O)c2cc(O)c(O)c(OC(=O)c3cc(O)c(O)c(O)c3)c2)[C@@H]1OC(=O)c1cc(O)c(O)c(OC(=O)c2cc(O)c(O)c(O)c2)c1)c1cc(O)c(O)c(OC(=O)c2cc(O)c(O)c(O)c2)c1`, the AC50 [1] is reported as 2.87 µM (active), the AC50 [14] is reported as 0.371 µM (active) and the AC50 [10] is reported as 4.31 µM (active). For the same compound, the outcome [15] was “inactive”.
In the case of `CN(C)c1ccc(N=NS(=O)(=O)O)cc1`, the outcome [8] is reported as “inactive”, the AC50 [2] is reported as 23.8 µM (active) and the outcome [9] is reported as “inactive”. The outcome [16] was “inactive” and the AC50 [5] was 8.61 µM (active).
For `C[C@](N)(Cc1ccc(O)c(O)c1)C(=O)O`, the AC50 [1] was 6.83 µM (active) and the AC50 [10] was 2.33 µM (active).
`O=C(O)c1cccc(Oc2ccccc2)c1` was tested, and the outcome [9] was “inactive” and the outcome [15] was “inactive”.
`Cc1ccc(N)cc1O` was tested, and the outcome [8] was “inactive” and the outcome [9] was “inactive”.
With `CCCCCCc1ccc(O)cc1O` the AC50 [1] was 11 µM (active), the AC50 [10] was 5.25 µM (active) and the outcome [12] was “inactive”. The AC50 [7] was 25 µM (active).
`CCN(C(=O)c1cc(C)cc(OC[C@H](C)Nc2ccncc2)c1)C(C)C` was tested, and the outcome [2] was “inactive” and the outcome [3] was “inactive”.
In the case of `COc1cccc(-c2ccc(/C=C\CN3CCCCCC3)cc2Cl)c1`, the AC50 [2] is reported as 22.6 µM (active), the AC50 [16] is reported as 29.9 µM (active) and the AC50 [11] is reported as 36.4 µM (active). The AC50 [17] was 8.81 µM (active), the AC50 [3] was 15.8 µM (active) and the AC50 [4] was 11.1 µM (active). The AC50 [12] was 22.6 µM (active) and the AC50 [7] was 17.5 µM (active).
